Here are results for five molecules from PubChem BioAssay.

A short description of assay [1]: optical density shifts of acrAB sulA E. coli – strain DRC41, OD650, 48 h, E. coli filamentation inducer project, primary screen (AID 1152).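 Also: E. coli MC1000 strain DRC41 lacking acrAB efflux pump and sulA.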 The note with it: higher = more signal, called active from +8 up or from −8 down.
Assay [2] in a line: probe aLefty1 binding on compound microarray – biochemical, small-molecule microarray, 635/667 nm fluorescence, primary screen (AID 1153).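 Also: score merges spot fluorescence with signal-to-noise ratio from the scanned slide images.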 The note with it: higher = more signal.
Assay [3] is described as follows: plasmodial surface anion channel blockers, osmotic lysis – cell-based, P. falciparum Indochina, OD700, 1 h, primary screen (AID 1154). The note with it: P. falciparum Indochina infected RBC osmotic lysis, higher = more signal, called active from +8 up or from −8 down.
A short description of assay [4]: plasmodial surface anion channel blockers, osmotic lysis – cell-based, P. falciparum Indochina, OD700, 2 h, primary screen (AID 1155).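 Also: lysis reports solute entry through the parasite surface anion channel PSAC.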 As to conditions: P. falciparum Indochina infected erythrocytes, higher = more signal, called active from +8 up or from −8 down.
Assay [5] is described as follows: changes in parasitized red cell lysis, either direction – P. falciparum Indochina, OD700, 3 h, PSAC antagonist project, primary screen (AID 1156). As to conditions: P. falciparum-infected erythrocytes, osmotic lysis, higher = more signal, called active from +8 up or from −8 down.
The nature of assay [6]: plasmodial surface anion channel blockers, osmotic lysis – cell-based, P. falciparum Indochina, OD700, 18 h, primary screen (AID 1157). As to conditions: P. falciparum Indochina infected erythrocytes, osmotic lysis OD700, 18 h; higher = more signal, called active from +8 up or from −8 down.
Assay [7] can be described thus: S6 kinase pathway phospho-S6 level changes – cell-based, A549, cytoblot, luminescence, serum-stimulated, primary screen (AID 1158).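 Also: serum-stimulated A549 lung adenocarcinoma cells; signal is phosphorylated S6 detected by cytoblot immunostaining with HRP secondary.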 As to conditions: 5 h, higher = more signal.
Assay [8] concerns the target NADPH oxidase 2 (Homo sapiens) (UniProt P04839). The experiment in a line: compounds shifting NOX2 Amplex Red fluorescence – cell-based, HEK293-NOX2, PMA-stimulated, NOX inhibitor project, primary screen (AID 1159). Also: test concentration not given here. The note with it: 45 min, higher = more signal, called active from +8 up or from −8 down.
Assay [9] addresses NADPH oxidase 4 (Homo sapiens) (UniProt Q9NPH5). Briefly: compounds shifting NOX4 Amplex Red fluorescence – cell-based, HEK293-NOX4, tetracycline-induced, NOX inhibitor project, primary screen (AID 1160). The note with it: HEK293-NOX4, Amplex Red H2O2 fluorescence, 45 min; higher = more signal, called active from +8 up or from −8 down.
The target in assay [10] is NADPH oxidase 5 (Homo sapiens) (UniProt Q96PH1). The experiment in a line: compounds shifting NOX5 Amplex Red fluorescence – cell-based, HEK293-NOX5, NOX inhibitor project, primary screen (AID 1161). The note with it: HEK293-NOX5, ionomycin, 45 min, higher = more signal.
NADPH oxidase 5 (Homo sapiens), sequence (Q96PH1 whole entry, looked up): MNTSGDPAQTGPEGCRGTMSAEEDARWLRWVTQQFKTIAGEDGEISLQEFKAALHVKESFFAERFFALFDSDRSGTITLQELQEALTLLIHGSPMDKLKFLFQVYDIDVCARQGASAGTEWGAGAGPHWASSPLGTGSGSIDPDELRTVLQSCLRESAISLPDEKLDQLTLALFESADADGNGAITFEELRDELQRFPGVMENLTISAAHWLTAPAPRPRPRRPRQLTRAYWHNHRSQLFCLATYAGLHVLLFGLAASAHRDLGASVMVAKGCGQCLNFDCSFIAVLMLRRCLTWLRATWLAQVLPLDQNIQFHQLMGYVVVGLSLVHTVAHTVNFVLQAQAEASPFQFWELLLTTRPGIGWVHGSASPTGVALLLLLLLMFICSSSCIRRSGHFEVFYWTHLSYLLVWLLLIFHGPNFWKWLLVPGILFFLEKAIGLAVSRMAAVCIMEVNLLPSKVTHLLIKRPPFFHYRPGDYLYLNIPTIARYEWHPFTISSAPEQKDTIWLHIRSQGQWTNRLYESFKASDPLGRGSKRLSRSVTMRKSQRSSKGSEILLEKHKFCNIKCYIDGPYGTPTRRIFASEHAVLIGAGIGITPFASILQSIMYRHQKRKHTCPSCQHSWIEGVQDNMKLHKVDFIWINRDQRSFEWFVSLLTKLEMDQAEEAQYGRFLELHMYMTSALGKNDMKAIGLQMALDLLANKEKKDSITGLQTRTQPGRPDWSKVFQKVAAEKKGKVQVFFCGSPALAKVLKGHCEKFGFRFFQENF
The nature of assay [11]: compound effects on lung adenocarcinoma cell viability – A549, calcein-AM fluorescence, 48 h, basal, profiling panel (AID 1162). Also: test concentration not given here. As to conditions: higher = more signal.
Assay [12] in a line: compound effects on differentiated 3T3-L1 adipocyte viability – cell-based, 3T3-L1 adipocytes, calcein-AM fluorescence, 48 h, basal, profiling panel (AID 1163). Also: test concentration not given here. As to conditions: 3T3-L1 adipocytes viability, higher = more signal.
A short description of assay [13]: compound effects on hepatocellular carcinoma cell viability – HepG2, calcein-AM fluorescence, 48 h, basal, profiling panel (AID 1164). Also: test concentration not given here. As to conditions: higher = more signal.
A short description of assay [14]: compound effects on multiple myeloma cell viability – MM1S, calcein-AM fluorescence, 48 h, basal, profiling panel (AID 1165).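 Also: viability of MM1S multiple myeloma cells under basal unstimulated conditions; test concentration not given here.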 The note with it: higher = more signal.
Assay [15] in a line: calcein-AM signal in unstimulated myeloma cells – cell-based, calcein-AM fluorescence, 48 h, PK04 Diversity Set, profiling panel (AID 1166).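 Also: cells grown under basal conditions without added stimulus; test concentration not given here.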 The note with it: RPMI8226 myeloma viability, higher = more signal.
Assay [16] is described as follows: JC-1 mitochondrial signal, unstimulated HepG2 cells – cell-based, JC-1 fluorescence, 24 h, 100 nL compound, profiling panel (AID 1167). Also: test concentration not given here. The note with it: HepG2 mitochondrial potential, higher = more signal.
Assay [17] can be described thus: JC-1 mitochondrial signal, unstimulated adipocytes – cell-based, JC-1 fluorescence, 3T3-L1 adipocytes, 24 h, 100 nL compound, profiling panel (AID 1168). Also: test concentration not given here. As to conditions: JC-1 mitochondrial fluorescence, higher = more signal, called active from +8 up or from −8 down.
Assay [18] is described as follows: JC-1 mitochondrial signal, unstimulated myeloma cells – cell-based, JC-1 fluorescence, RPMI8226, 24 h, 100 nL compound, profiling panel (AID 1169). Also: test concentration not given here. As to conditions: JC-1 mitochondrial potential fluorescence, higher = more signal.
A short description of assay [19]: JC-1 mitochondrial signal, unstimulated MM1S myeloma – cell-based, JC-1 fluorescence, 24 h, 100 nL compound, profiling panel (AID 1170). Also: test concentration not given here. The note with it: MM1S mitochondrial potential, higher = more signal.
The nature of assay [20]: resazurin metabolic signal in A549 cells – cell-based, resazurin fluorescence, 24 h, PK04 Diversity Set, profiling panel (AID 1171). Also: test concentration not given here. The note with it: A549 viability, higher = more signal, called active from +8 up or from −8 down.

Structures are written as SMILES. Active and inactive are the calls of the source.

NADPH oxidase 4 (Homo sapiens), sequence (Q9NPH5 whole entry, looked up): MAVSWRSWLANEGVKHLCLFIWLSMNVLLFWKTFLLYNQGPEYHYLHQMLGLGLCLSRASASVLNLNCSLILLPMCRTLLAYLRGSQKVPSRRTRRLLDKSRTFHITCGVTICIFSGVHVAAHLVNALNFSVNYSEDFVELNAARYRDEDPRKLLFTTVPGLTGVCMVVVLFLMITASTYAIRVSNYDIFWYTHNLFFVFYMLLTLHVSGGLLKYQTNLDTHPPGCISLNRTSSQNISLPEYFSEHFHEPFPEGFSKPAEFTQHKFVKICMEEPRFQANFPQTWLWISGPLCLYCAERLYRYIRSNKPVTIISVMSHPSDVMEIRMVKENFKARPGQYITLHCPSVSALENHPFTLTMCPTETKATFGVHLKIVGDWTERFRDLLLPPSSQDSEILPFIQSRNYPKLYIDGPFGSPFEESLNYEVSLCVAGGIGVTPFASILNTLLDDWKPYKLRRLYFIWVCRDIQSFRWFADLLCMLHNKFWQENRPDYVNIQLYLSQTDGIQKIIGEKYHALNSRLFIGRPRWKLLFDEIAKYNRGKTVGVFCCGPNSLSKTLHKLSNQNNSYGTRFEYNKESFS
NADPH oxidase 2 (Homo sapiens), sequence (P04839 whole entry, looked up): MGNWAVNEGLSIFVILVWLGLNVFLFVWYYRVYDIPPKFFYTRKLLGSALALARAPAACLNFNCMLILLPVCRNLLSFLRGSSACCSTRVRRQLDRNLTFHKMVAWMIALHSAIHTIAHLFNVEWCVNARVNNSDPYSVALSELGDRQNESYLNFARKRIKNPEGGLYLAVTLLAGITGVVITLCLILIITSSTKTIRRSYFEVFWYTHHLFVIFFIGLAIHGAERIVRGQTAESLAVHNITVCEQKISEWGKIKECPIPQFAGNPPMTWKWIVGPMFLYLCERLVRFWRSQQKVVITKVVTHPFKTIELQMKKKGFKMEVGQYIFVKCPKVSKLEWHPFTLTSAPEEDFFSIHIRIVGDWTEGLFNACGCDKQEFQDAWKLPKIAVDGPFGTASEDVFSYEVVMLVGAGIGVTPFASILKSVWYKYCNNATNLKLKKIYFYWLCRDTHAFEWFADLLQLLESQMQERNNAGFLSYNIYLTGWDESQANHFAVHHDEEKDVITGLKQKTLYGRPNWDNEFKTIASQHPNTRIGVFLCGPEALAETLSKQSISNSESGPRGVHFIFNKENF

On to `CCOC(=O)C[C@H]1[C@H](OC(=O)c2ccccc2-c2ccccc2)[C@@H](NC(=O)CC(C)C)c2cc(OCCCO)ccc2N1C(=O)c1ccc2ccccc2n1`, for which the z-score in assay [1] is -0.518 (inactive); in [3] it was 11.9 (active); in assay [4] it was 1.64 (inactive); in [5], -0.0722 (inactive); in assay [6] it was 0.598 (inactive); in [7], -0.577. The z-score in assay [8] was -0.274 (inactive); in assay [9], 1.15 (inactive); in [10] it was 1.51; in [11] it was 0.375; in [12], 0.556; in assay [13], 0.2. In addition, the z-score in [14] was -1.32; in [15], -2.05; in assay [16], 0.851; in assay [17], -0.0831 (inactive); in assay [18], -0.537; in [19] it was 0.32. In assay [20], the z-score was -0.109 (inactive). Besides, the composite z-score in [2] was -0.192.
As to `O=C1O[C@@H](c2ccccc2)[C@@H](c2ccccc2)N2[C@@H](c3ccc(O)cc3)[C@]3(C(=O)Nc4ccccc43)[C@@H](C(=O)Nc3nc4ccccc4s3)[C@H]12`, the z-score in assay [1] is -0.198 (inactive); in assay [3], 1.37 (inactive); in assay [4], 2.29 (inactive); in assay [5], -0.492 (inactive); in assay [6] it was 1.82 (inactive); in assay [7] it was -0.132. In addition, the z-score in assay [8] was 0.642 (inactive); in [9], 0.0436 (inactive); in assay [10], 0.933; in assay [11] it was -2.07; in assay [12], 0.353; in [13], -1.49. In addition, the z-score was -3.37 in assay [14]; -4.55 in assay [15]; -3.64 in [16]; 0.169 (inactive) in assay [17]; -1.23 in assay [18]; -1.76 in assay [19]. In addition, the z-score in assay [20] was -1.9 (inactive). This molecule also had a composite z-score in assay [2] of -0.209.
Regarding `CC=CC(O)C1C=CC2C(=O)N(C)C(=O)C2N1N1CCCCC1` (stereo not given), the z-score was -1.81 (inactive) in assay [1]; 0.974 (inactive) in assay [3]; 1.18 (inactive) in assay [4]; -0.343 (inactive) in assay [5]; 0.801 (inactive) in [6]; -1.01 in assay [7]. For the same molecule, the z-score in assay [8] was -0.605 (inactive); in assay [9], -0.473 (inactive); in [10], -1.96; in assay [11] it was -0.0516; in assay [12], -2.06; in assay [13] it was -0.843. Further, the z-score was -0.714 in [14]; -0.922 in assay [15]; -1.52 in assay [16]; -1.36 (inactive) in [17]; -0.615 in assay [18]; -0.00172 in assay [19]. For the same molecule, the z-score in assay [20] is -0.232 (inactive). Also, the composite z-score in assay [2] was -0.0359.
Take `CCOc1cc(C(O)C2C=CC3C(=O)N(C4CCCCC4)C(=O)C3N2Nc2ccc(OC)cc2)ccc1O` (stereo not given): the z-score was -0.0582 (inactive) in assay [1]; 6.34 (inactive) in [3]; 0.679 (inactive) in assay [4]; 1.04 (inactive) in assay [5]; 0.265 (inactive) in assay [6]; -0.089 in assay [7]. Also, the z-score in assay [8] is -2.2 (inactive); in assay [9], -3.71 (inactive); in assay [10], -2.46; in assay [11] it was 0.366; in [12], -0.786; in [13], 0.772. Moreover, the z-score in [14] is 0.26; in [15], -0.141; in assay [16] it was 0.551; in [17], 0.283 (inactive); in assay [18] it was -0.0341; in [19], -1.87. Moreover, the z-score in assay [20] was 0.265 (inactive). Moreover, the composite z-score in assay [2] is 0.666.
Regarding `CCOC(=O)[C@H]1C/C=C/C[C@H](C(=O)OCC)C(=O)O[C@H]2[C@@H](OC)O[C@H](CO)[C@@H](OC(=O)CCc3ccccc3)[C@@H]2OC1=O`, the z-score in [1] is -0.142 (inactive); in assay [3] it was 0.955 (inactive); in assay [4], 0.175 (inactive); in [5], -0.518 (inactive); in assay [6] it was 0.386 (inactive); in assay [7], -0.0947. In addition, the z-score was 0.281 (inactive) in assay [8]; 0.273 (inactive) in [9]; 0.541 in [10]; 0.837 in assay [11]; 0.342 in assay [12]; 0.957 in [13]. Also, the z-score in assay [14] is 0.269; in assay [15], 0.331; in assay [16] it was 0.957; in assay [17], 0.352 (inactive); in assay [18], 0.655; in [19], -0.533. Moreover, the z-score in assay [20] is -0.553 (inactive). The same molecule gave a composite z-score in [2] of 1.63.
